# Results from PubChem BioAssay (EPA / NIEHS).
# Inconclusive results are not listed. Calls of active or inactive are those of the source. Rule for the calls: active = hit-call score of the fitted dose curve at least 0.9, where 1 is the maximum; inconclusive = response in the unintended direction; inactive = score below 0.9.
# What was measured:
# [1] = ACEA_AR_agonist_AUC_viability: ACEA Biosciences xCELLigence Real-Time Cell Analysis on Androgen Receptor Agonism for Viability (AID 2283775);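 for AC50: viability read 80 hours after compound addition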
# Outline: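 Real-time impedance tracking of 22Rv1 growth, readings every 5 min for 5 h then hourly; area-under-curve viability endpoint at 80 hours, relative to DMSO. Compounds at eight concentrations, 1:4 steps, top 100 uM, n = 2.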
# [2] = ACEA_ER_AUC_viability: ACEA Biosciences xCELLigence Real-Time Cell Analysis on Estrogen Receptor Agonism for Viability (AID 2283782);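 note: hit means loss of impedance signal meaning reduced cell growth or viability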
# Outline: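 T-47D; phenol red-free RPMI1640 + 10% CS-FBS; 8 conc., 1:4 serial, max 100 uM final, ≤0.5% DMSO; n = 2; continuous exposure; impedance monitored to 80 h post-dose; AUC vs DMSO.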
# AR (gene 367) [3] = target: AR (gene 367) (UniProt P10275); assay: ACEA_AR_antagonist_80hr: ACEA Biosciences xCELLigence Real-Time Cell Analysis on Androgen Receptor Antagonism for Proliferation (AID 2283787);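 note: 22Rv1 human prostate cancer cells with growth followed by electrical impedance; hits lower the impedance growth signal relative to DMSO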
# Outline: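 Growth-kinetic antagonist readout in 22Rv1 cells, taken 80 h after continuous compound exposure. Activity fitted as signal loss relative to DMSO negative control.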
# [4] = ACEA_AR_antagonist_AUC_viability: ACEA Biosciences xCELLigence Real-Time Cell Analysis on Androgen Receptor Antagonism for Viability (AID 2283776);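 note: 22Rv1 human prostate cancer cells growing on impedance electrode plates; hits lower the growth signal relative to DMSO meaning cytotoxicity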
# Outline: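 Real-time electrical impedance tracks 22Rv1 proliferation after continuous compound exposure (top 100 uM final, 1:4 steps, 8 concentrations). The 80 h area-under-curve serves as the cytotoxicity readout relative to DMSO.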
# AR (gene 367) [5] = target: AR (gene 367) (UniProt P10275); assay: ACEA_AR_agonist_80hr: ACEA Biosciences xCELLigence Real-Time Cell Analysis on Androgen Receptor Agonism for Proliferation (AID 2283783);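 note: hits increase impedance growth signal above DMSO baseline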
# Outline: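 Androgen-driven proliferation in 22Rv1 cells is tracked as electrical impedance, taken 80 h after continuous exposure to compound (eight concentrations, 1:4 steps, maximum 100 uM final). Activity is fitted in the positive direction with DMSO as baseline.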
# Sequence of AR (gene 367) (P10275 whole entry, looked up): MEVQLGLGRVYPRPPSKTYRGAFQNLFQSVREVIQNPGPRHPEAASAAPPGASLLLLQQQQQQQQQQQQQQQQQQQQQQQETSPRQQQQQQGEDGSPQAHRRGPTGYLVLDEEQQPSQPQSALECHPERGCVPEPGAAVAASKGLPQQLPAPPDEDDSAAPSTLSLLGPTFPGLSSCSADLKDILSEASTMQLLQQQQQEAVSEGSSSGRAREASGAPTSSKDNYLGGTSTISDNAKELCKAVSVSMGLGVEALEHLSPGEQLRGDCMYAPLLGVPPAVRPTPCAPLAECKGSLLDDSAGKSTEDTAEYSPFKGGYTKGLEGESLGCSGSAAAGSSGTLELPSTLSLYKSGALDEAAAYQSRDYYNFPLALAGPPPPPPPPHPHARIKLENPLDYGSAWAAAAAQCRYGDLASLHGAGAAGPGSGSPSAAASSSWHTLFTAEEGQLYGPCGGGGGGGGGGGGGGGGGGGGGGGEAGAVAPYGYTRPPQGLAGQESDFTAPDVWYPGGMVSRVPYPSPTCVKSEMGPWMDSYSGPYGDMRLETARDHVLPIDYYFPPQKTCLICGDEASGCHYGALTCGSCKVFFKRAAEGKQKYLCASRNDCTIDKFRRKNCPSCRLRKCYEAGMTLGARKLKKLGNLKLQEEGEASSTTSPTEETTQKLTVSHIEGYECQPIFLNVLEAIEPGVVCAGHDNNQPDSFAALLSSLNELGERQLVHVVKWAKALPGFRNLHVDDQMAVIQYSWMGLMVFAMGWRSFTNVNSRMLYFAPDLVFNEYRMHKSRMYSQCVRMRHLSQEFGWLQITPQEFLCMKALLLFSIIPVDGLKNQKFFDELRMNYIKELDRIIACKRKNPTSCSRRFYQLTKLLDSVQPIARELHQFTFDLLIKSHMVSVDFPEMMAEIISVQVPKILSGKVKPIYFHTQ
structure (smiles),measurement,setting,value
CC(=O)OCc1ccccc1,outcome,[1],inactive
same,outcome,[2],inactive
same,outcome,AR (gene 367) [3],inactive
CCCCC(CC)COS(=O)(=O)O (stereo unspecified),outcome,[1],inactive
same,outcome,[4],inactive
CO[Si](C)(C)OC,outcome,[1],inactive
same,outcome,[4],inactive
same,outcome,[2],inactive
CC1=CCC2CC1C2(C)C (stereo unspecified),outcome,[1],inactive
CCCCOCCOC(=O)COc1ccc(Cl)cc1Cl,outcome,[1],inactive
CCC(C)(O)CCCC(C)C (stereo unspecified),outcome,[1],inactive
same,outcome,[2],inactive
CCCCCCCCCC(C)=O,outcome,[1],inactive
same,outcome,[4],inactive
same,outcome,[2],inactive
same,outcome,AR (gene 367) [3],inactive
NC(=O)Nc1ccccc1,outcome,[1],inactive
same,outcome,[4],inactive
CN(C)Cc1cc(CN(C)C)c(O)c(CN(C)C)c1,AC50,[1],4.16 µM (active)
same,outcome,AR (gene 367) [5],inactive
CCCC(CC)c1ccccc1 (stereo unspecified),outcome,[1],inactive
same,outcome,[2],inactive
CCCCNC(=S)NCCCC,outcome,[1],inactive
CCC[Si](OC)(OC)OC,outcome,[1],inactive
same,outcome,AR (gene 367) [5],inactive
O=C(O)CC(C(=O)O)S(=O)(=O)O (stereo unspecified),outcome,[1],inactive
same,outcome,[4],inactive
CC(C)c1cc(C(C)C)cc(C(C)C)c1,outcome,[1],inactive
same,outcome,[2],inactive
CCCCCCCCCCCC(=O)N(C)CC(=O)O,outcome,[1],inactive
same,outcome,[2],inactive
CCCCCCCCC(CO)CCCCCC (stereo unspecified),outcome,[1],inactive
same,outcome,[4],inactive
same,AC50,[2],33.9 µM (active)
CCCCC(C=O)CC (stereo unspecified),outcome,[1],inactive
CC(C)(C)N,outcome,[1],inactive
same,outcome,[4],inactive
same,outcome,[2],inactive
O=C(O)CCC(=O)O,outcome,[1],inactive
same,outcome,[2],inactive
CCCCCCCCCC[N+](C)(CCCCCCCCCC)CCC[Si](OC)(OC)OC,AC50,[1],5.04 µM (active)
same,AC50,[4],16.1 µM (active)
same,AC50,[2],17 µM (active)
CCCCCCCCCCCCCC(=O)OC(C)C,outcome,[1],inactive
same,outcome,[4],inactive
same,outcome,[2],inactive
same,outcome,AR (gene 367) [3],inactive
Oc1ccc(-c2ccccc2)c(Cl)c1,outcome,[1],inactive
same,AC50,[2],82.6 µM (active)
same,outcome,AR (gene 367) [5],inactive
same,AC50,AR (gene 367) [3],0.56 µM (active)
Cc1c(C(=O)c2c[nH]n(C)c2=O)ccc(S(C)(=O)=O)c1C1=NOCC1,outcome,[1],inactive
same,outcome,[4],inactive
same,outcome,AR (gene 367) [3],inactive
CCCCC(=O)O,outcome,[1],inactive
C=C(C)C1CC=C(C)CC1 (stereo unspecified),outcome,[1],inactive
same,outcome,[2],inactive
O=C(O)C1CCC(C(=O)O)CC1 (stereo unspecified),outcome,[1],inactive
same,outcome,[2],inactive
O=C(Oc1ccccc1)c1ccccc1O,outcome,[1],inactive
same,outcome,[2],inactive
